Source: PubChem BioAssay (NCATS)
Inconclusive results are not listed. Active and inactive are the calls of the source. Calls follow the shape of the dose curve; as a rule, active = well fitted cell-killing curve with a large enough effect; inconclusive = small, poorly fitted or top-dose-only effect; inactive = flat fitted curve, though single readings scatter.

Experiment: Cell Viability - N2a (AID 540);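 also: cells exposed to compound for 40 h at 37 °C; plate controls were DMSO alone for no effect and tamoxifen control for full effect; nearly all actives have a fitted effect of over 45% in size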
Settings: N2a mouse neuroblastoma cell viability; activity change, negative = cytotoxicity: at 92.2 µM (top of the series)
Description: NIH Chemical Genomics Center [NCGC]
NIH Molecular Libraries Screening Centers Network [MLSCN]
National Institutes of Environmental Health Sciences [NIEHS]
National Toxicology Program [NTP]
We have developed a 1536-well cell-based assay for quantitative high throughput screening (qHTS) against a number of cell lines to determine in vitro cytotoxicity of small molecules. This particular assay uses the N2a cell line which is derived from mouse neuroblastoma.
NCGC Assay Protocol Summary:
The CellTiter-Glo luminescent cell viability assay (Promega) is a homogeneous method to measure the number of viable cells in culture. The end point readout of this assay is based on quantitation of intracellular ATP, an indicator of metabolic activity, using the luciferase reaction. Luciferase catalyzes the oxidation of beetle Luciferin to oxyluciferin and light in the presence of ATP. The luminescent signal is proportional to amount of ATP present.
Using the CellTiter-Glo luminescent cell viability assay, the amount of cellular ATP was measured in the N2a cell line with complete culture medium following compound treatment for 40 hours. The assay was performed in opaque white Kalypsys 1536-well plates. In the screen, tamoxifen and doxorubicin were used as positive controls. Library compounds were measured for their ability to cause acute toxicity in the cell line, as reflected by a decrease in intracellular ATP levels, in a concentration-dependent manner. […] AC50 values were determined from concentration-response data modeled with the standard Hill equation.
qHTS protocol for CellTiter Glo N2a cellular assay
[Step] [Parameter] [Value] [Description]
1. Reagent; 5 uL; 1500 N2a cells/well
2. Time; 5 hr; 37 °C incubation
4. Controls; 23 nL; Tamoxifen 0.34 uM to 100 uM & Doxorubicin 0.02 nM to 100 uM
5. Time; 40 hr; 37 °C incubation
6. Reagent; 5 uL; CellTiter Glo reagent
7. Time; 20 min; Room Temperature
8. Detection; Luminescence; Viewlux plate reader
Keywords: cell viability, cytotoxicity, N2a cell line, luminescence, NTPHTS, NTPHTS_NCGC, NIEHS, EPA, DSSTox, MLSMR, MLSCN, NIH Roadmap, qHTS, NCGC

| SMILES | activity change, negative = cytotoxicity |
| --- | --- |
| CCCCCCCCN | 7.89% (inactive) |
| CC/C=C/C#N | -7.86% (inactive) |
| CCOC(C)(C)C | -6.59% (inactive) |
| Oc1cccc(Nc2ccccc2)c1 | -16.5% (inactive) |
| C=CC(=O)NC(C)C | 4.17% (inactive) |
| CCNc1ccccc1 | 2.42% (inactive) |
| O=C(O)c1cccc(Cl)c1Cl | -7.38% (inactive) |
| CCCCN(CCO)CCCC | -15.2% (inactive) |
| COCCOC(=O)c1ccccc1C(=O)OCCOC | 4.24% (inactive) |
| Cc1c(C(=O)O)cccc1[N+](=O)[O-] | 5.3% (inactive) |
| O=Cc1ccc(CO)o1 | 1.46% (inactive) |
| Clc1ccccn1 | -19.1% (inactive) |
| Cc1cscn1 | 6.1% (inactive) |
| ON=C1CCCCC1 | 0.317% (inactive) |
| [O-]/[N+](=N\O)c1ccccc1 | 0.0649% (inactive) |
| O=C(O)CNC(=O)c1ccc(CO)o1 | -13.4% (inactive) |
| C/C=C1\CC2C=CC1C2 (stereo not given) | 4.82% (inactive) |
| O=C(Cl)c1c(Cl)cccc1Cl | 1.05% (inactive) |
| C1CCCC1 | 7.78% (inactive) |
| O=C(O)CNC(=O)c1ccc([N+](=O)[O-])cc1 | -8.74% (inactive) |

| SMILES | activity change, negative = cytotoxicity |
| --- | --- |
| CCOCC(=O)O | -1.83% (inactive) |
| Cc1c(N)cccc1[N+](=O)[O-] | 3.87% (inactive) |
| CC(C)Cc1nccs1 | 2.65% (inactive) |
| CCCCCCC(=O)O | -3.74% (inactive) |
| CNC(=O)c1ccccc1 | -4.58% (inactive) |
| Nc1cc(S(=O)(=O)O)ccc1O | -15.5% (inactive) |
| Cc1ccc(C#N)cc1 | 6% (inactive) |
| Cc1ccc(C)c(N)c1 | -15.8% (inactive) |
| O=C1OC(=O)c2c(Br)c(Br)c(Br)c(Br)c21 | -3.13% (inactive) |
| CCOc1ccc(NC(C)=O)cc1N | -12.5% (inactive) |
| ClC/C=C/CCl | -2.88% (inactive) |
| C=CCCCCCCC=C | -4.21% (inactive) |
| CCCCCCC=O | -2.45% (inactive) |
| CCCCC=O | 4.71% (inactive) |
| CC1CCCO1 (stereo not given) | -13.8% (inactive) |
| Cc1ccccc1C#N | -9.75% (inactive) |
| Oc1c(Cl)ccc(Cl)c1Cl | -9.1% (inactive) |
| COC(=O)CCCC(=O)OC | 3.33% (inactive) |
| O=C(O)c1ccc(Cl)cc1Cl | 7.33% (inactive) |
| Cc1ccc2cccnc2c1 | -6.28% (inactive) |
